Each structure is given as a SMILES string. Inconclusive results are not listed. Activity calls are given as the source filed them. Rule for the calls, unless noted: active = hit-call score of the fitted dose curve at least 0.9, where 1 is the maximum; inactive = score below 0.9.

The values that follow come from PubChem BioAssay (EPA / NIEHS).

Assay [1] deals with Retinoic acid receptor RXR-alpha (Homo sapiens) (UniProt P19793). As to the kind of experiment: ATG_RXRa_TRANS: Attagene TRANS-FACTORIAL HepG2 Assay for human Retinoid X Receptor alpha (RXRa) (AID 2283012; active = hit-call score of the fitted dose curve at least 0.9, where 1 is the maximum). The gist of the method: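 Measures exogenous chimeric NR-GAL4 activity in transfected HepG2 liver cells after 24 h of dosing. Induced reporter mRNA was detected by RT-PCR with capillary electrophoresis, and gain of signal was analysed against DMSO.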
Retinoic acid receptor RXR-alpha (Homo sapiens), sequence (P19793 whole entry, looked up, the tested form may be a part): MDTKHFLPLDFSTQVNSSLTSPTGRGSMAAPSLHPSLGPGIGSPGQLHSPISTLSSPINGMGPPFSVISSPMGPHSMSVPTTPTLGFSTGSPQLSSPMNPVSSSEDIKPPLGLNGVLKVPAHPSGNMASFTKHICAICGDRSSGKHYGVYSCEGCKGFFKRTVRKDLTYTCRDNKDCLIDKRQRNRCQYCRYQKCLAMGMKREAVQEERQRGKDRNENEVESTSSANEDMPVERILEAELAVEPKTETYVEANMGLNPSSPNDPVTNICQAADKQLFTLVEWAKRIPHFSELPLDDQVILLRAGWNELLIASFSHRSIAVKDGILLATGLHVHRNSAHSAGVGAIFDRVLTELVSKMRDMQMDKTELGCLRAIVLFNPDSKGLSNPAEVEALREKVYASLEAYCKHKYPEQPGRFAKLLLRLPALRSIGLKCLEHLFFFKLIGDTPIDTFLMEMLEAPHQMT

Assay [2] deals with human Retinoid X Receptor beta (RXRb), RXRB (gene 6257) (UniProt P28702). As to the kind of experiment: ATG_RXRb_TRANS: Attagene TRANS-FACTORIAL HepG2 Assay for human Retinoid X Receptor beta (RXRb) (AID 2283013; active = hit-call score of the fitted dose curve at least 0.9, where 1 is the maximum). A digest of the protocol: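 Chimeric receptor-Gal4 activity was assessed in transiently transfected human HepG2 cells after 24 h exposure. Transcripts from GAL4-UAS reporters were quantified by fluorescent RT-PCR and capillary electrophoresis, with DMSO as negative control and baseline.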
human Retinoid X Receptor beta (RXRb), RXRB (gene 6257), sequence (P28702 whole entry, looked up, the tested form may be a part): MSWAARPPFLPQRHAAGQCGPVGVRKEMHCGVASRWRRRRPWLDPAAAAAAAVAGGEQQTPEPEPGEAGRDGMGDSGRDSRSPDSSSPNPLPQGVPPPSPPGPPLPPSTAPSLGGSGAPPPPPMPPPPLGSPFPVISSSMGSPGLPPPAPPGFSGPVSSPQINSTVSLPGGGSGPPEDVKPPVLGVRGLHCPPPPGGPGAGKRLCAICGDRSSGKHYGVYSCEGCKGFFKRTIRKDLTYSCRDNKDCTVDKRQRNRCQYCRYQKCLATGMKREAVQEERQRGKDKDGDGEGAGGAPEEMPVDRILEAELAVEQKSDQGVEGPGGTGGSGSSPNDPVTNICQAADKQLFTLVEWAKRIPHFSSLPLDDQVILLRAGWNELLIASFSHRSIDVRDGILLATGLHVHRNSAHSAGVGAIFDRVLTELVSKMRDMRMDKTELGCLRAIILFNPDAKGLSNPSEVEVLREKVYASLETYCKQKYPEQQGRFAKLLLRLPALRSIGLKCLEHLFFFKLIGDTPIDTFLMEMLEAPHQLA

Assay [3] has as its target human Thyroid Receptor alpha (THRa1), THRA (gene 7067) (UniProt P10827). As to the kind of experiment: ATG_THRa1_TRANS: Attagene TRANS-FACTORIAL HepG2 Assay for human Thyroid Receptor alpha (THRa1) (AID 2283014; active = hit-call score of the fitted dose curve at least 0.9, where 1 is the maximum). A digest of the protocol:
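HepG2 cells transiently transfected with chimeric NR-Gal4 and GAL4-UAS reporter units, dosed 24 h. Reporter mRNA quantified by RT-PCR, fluorescent labeling, HpaI digestion and capillary electrophoresis; gain-of-signal fit versus DMSO.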

Read-out in assay [4]: E-selectin (Homo sapiens) (UniProt P16581)
As to the kind of experiment: BSK_3C_Eselectin: BioMAP Diversity Plus: 3C Assay for Eselectin Biomarker Activity (AID 2283015).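 For outcome: cell surface E-selectin protein quantified by ELISA 24 h after dosing.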 The settings on record: primary human endothelial cells (HUVEC); actives raise or lower the signal. A digest of the protocol: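 Primary human umbilical vein endothelial cells (3C system), read 24 h after compound addition; E-selectin measured by ELISA. Bidirectional curve fitting against DMSO baseline; cytotoxicity by parallel SRB total-protein staining.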

Read-out in assay [5]: Interleukin-1 alpha (IL1a), IL1A (gene 3552)
As to the kind of experiment: BSK_BE3C_IL1a: BioMAP Diversity Plus: BE3C Assay for Interleukin-1 alpha (IL1a) Biomarker Activity (AID 2283016). The settings on record: primary human bronchial epithelial cells; actives raise or lower the signal. The gist of the method:
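Signal from IL-1a ELISA, taken 24 h after chemical dosing of human bronchial epithelial cells, is compared with DMSO as baseline using bidirectional curve fitting.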

Read-out in assay [6]: Monocyte Chemoattractant Protein-1 (MCP1), CCL2 (gene 6347)
As to the kind of experiment: BSK_3C_MCP1: BioMAP Diversity Plus: 3C Assay for Monocyte Chemoattractant Protein-1 (MCP1) Biomarker Activity (AID 2283017). As to conditions: primary human endothelial cells (HUVEC); actives raise or lower the signal. A digest of the protocol: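 Human umbilical vein endothelial cells (3C system) exposed to chemicals for 24 h; MCP-1 quantified by ELISA against the DMSO baseline with bidirectional fitting, and parallel SRB staining used to assess cytotoxicity.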

Read-out in assay [7]: Monocyte Chemoattractant Protein-1 (MCP1), CCL2 (gene 6347)
As to the kind of experiment: BSK_4H_MCP1: BioMAP Diversity Plus: 4H Assay for Monocyte Chemoattractant Protein-1 (MCP1) Biomarker Activity (AID 2283018). The settings on record: primary human endothelial cells (HUVEC); actives raise or lower the signal. A digest of the protocol:
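Endothelial cells from umbilical vein were treated with test chemical, then after 24 h MCP-1 levels were quantified by ELISA; endpoint values came from bidirectional fitting with DMSO as baseline of activity.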

Read-out in assay [8]: Interleukin-8 (IL8), CXCL8 (gene 3576)
As to the kind of experiment: BSK_3C_IL8: BioMAP Diversity Plus: 3C Assay for Interleukin-8 (IL8) Biomarker Activity (AID 2283020). The settings on record: primary human endothelial cells (HUVEC); actives raise or lower the signal. A digest of the protocol: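 Endothelial primary cells of human umbilical vein origin are dosed with chemical; after 24 h the IL-8 biomarker is measured by ELISA, and concentration–response is fitted in both directions versus DMSO.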

Read-out in assay [9]: Monokine induced gamma interferon (MIG), CXCL9 (gene 4283)
As to the kind of experiment: BSK_3C_MIG: BioMAP Diversity Plus: 3C Assay for Monokine induced gamma interferon (MIG) Biomarker Activity (AID 2283021). As to conditions: primary human endothelial cells (HUVEC); actives raise or lower the signal. A digest of the protocol: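 Endothelial primary cells (human umbilical vein) are dosed with test chemical in the 3C system. MIG levels are measured by ELISA at 24 h and fitted in both directions relative to DMSO.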

Assay [10] has as its target human Vitamin D Receptor (VDR), VDR (gene 7421) (UniProt P11473). As to the kind of experiment: ATG_VDR_TRANS: Attagene TRANS-FACTORIAL HepG2 Assay for human Vitamin D Receptor (VDR) (AID 2283022; active = hit-call score of the fitted dose curve at least 0.9, where 1 is the maximum). A digest of the protocol:
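HepG2 cells were transiently transfected with GAL4-UAS reporter units and a chimeric VDR-Gal4 construct, then dosed for 24 hours. Reporter mRNA was quantified by RT-PCR, fluorescent labeling, HpaI digestion and capillary electrophoresis; gain of signal analysed vs DMSO.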

A short description of assay [11]: BSK_3C_SRB: Viability Assessment in the BioMAP Diversity Plus: 3C Assay (AID 2283023).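 Note: fitted both ways against DMSO so a hit may be signal rise or drop.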 The settings on record: primary human endothelial cells (HUVEC). A digest of the protocol: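 Human umbilical vein endothelial cells in the 3C system, treated 24 h. Total protein measured by 0.1% sulforhodamine B staining after 10% TCA fixation, read at 560 nm; bidirectional fit versus DMSO.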

Read-out in assay [12]: Matrix Metallopeptidase 1 (MMP1), MMP1 (gene 4312)
As to the kind of experiment: BSK_BE3C_MMP1: BioMAP Diversity Plus: BE3C Assay for Matrix Metallopeptidase 1 (MMP1) Biomarker Activity (AID 2283024). As to conditions: primary human bronchial epithelial cells; actives raise or lower the signal. A digest of the protocol:
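MMP1 signal, measured by ELISA after a 24 h chemical exposure of human primary bronchial epithelial cells, is analysed with bidirectional fitting using DMSO as negative control.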

Assay [13] is described as follows: BSK_3C_Vis: BioMAP Diversity Plus: 3C Assay for Morphology Visualization (AID 2283025).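 Note: fitted both ways so gain or loss versus DMSO counts.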 The settings on record: primary human endothelial cells (HUVEC). A digest of the protocol: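 Morphology read by light microscopy serves as a background control for the multiplexed 3C assay in human umbilical vein endothelial cells, taken 24 h after dosing, with DMSO as the negative control and bidirectional curve fitting.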

Read-out in assay [14]: Pselectin, SELP (gene 6403)
As to the kind of experiment: BSK_4H_Pselectin: BioMAP Diversity Plus: 4H Assay for Pselectin Biomarker Activity (AID 2283026). As to conditions: primary human endothelial cells (HUVEC); actives raise or lower the signal. A digest of the protocol:
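Endothelial primary cells (human umbilical vein) are dosed, incubated 24 h, and assayed for surface P-selectin by ELISA; responses in either direction are fitted relative to the DMSO negative control.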

A short description of assay [15]: BSK_4H_SRB: Viability Assessment in the BioMAP Diversity Plus: 4H Assay (AID 2283027).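 For AC50: curves fitted both ways versus DMSO so AC50 may be loss or gain.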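 Note: cells exposed to compound for 24 h before staining.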 The settings on record: primary human endothelial cells (HUVEC). A digest of the protocol: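 Cytotoxicity readout: sulforhodamine B (0.1%) staining of total protein after 10% TCA fixation, measured at 560 nm in human umbilical vein endothelium at 24 h. DMSO set the baseline; fitting was bidirectional.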

Read-out in assay [16]: Thrombomodulin, THBD (gene 7056)
As to the kind of experiment: BSK_3C_Thrombomodulin: BioMAP Diversity Plus: 3C Assay for Thrombomodulin Biomarker Activity (AID 2283029). The settings on record: primary human endothelial cells (HUVEC); actives raise or lower the signal. A digest of the protocol: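 Endothelial cells from umbilical vein are dosed with test chemical and incubated 24 h. Thrombomodulin is then quantified by ELISA, with DMSO serving as negative control and activity baseline.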

Read-out in assay [17]: Urokinase-type plasminogen activator receptor (uPAR), PLAUR (gene 5329)
As to the kind of experiment: BSK_4H_uPAR: BioMAP Diversity Plus: 4H Assay for Urokinase-type plasminogen activator receptor (uPAR) Biomarker Activity (AID 2283030). The settings on record: primary human endothelial cells (HUVEC); actives raise or lower the signal. The gist of the method:
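Human umbilical vein endothelial cells in the 4H system, 24 h after chemical dosing. Cell-surface uPAR measured by ELISA, fitted in both directions versus DMSO; cytotoxicity checked by SRB total protein in parallel cultures.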

Read-out in assay [18]: Vascular endothelial growth factor receptor 2 (Homo sapiens) (UniProt P35968)
As to the kind of experiment: BSK_4H_VEGFRII: BioMAP Diversity Plus: 4H Assay for Vascular endothelial growth factor receptor 2 (VEGFR2) Biomarker Activity (AID 2283031). The settings on record: primary human endothelial cells (HUVEC); actives raise or lower the signal. The gist of the method: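 Primary human umbilical vein endothelial cells (4H system), 24 h exposure; cell-surface VEGFR2 measured by ELISA. Bidirectional fitting versus DMSO; cytotoxicity checked in parallel by SRB total-protein staining.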

Read-out in assay [19]: Human Leukocyte Antigen - DR isotype (HLADR), HLA-DRA (gene 3122)
As to the kind of experiment: BSK_3C_HLADR: BioMAP Diversity Plus: 3C Assay for Human Leukocyte Antigen - DR isotype (HLADR) Biomarker Activity (AID 2283019).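 Note: ELISA of cell-surface HLA-DR on HUVEC 24 h after dosing.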 As to conditions: primary human endothelial cells (HUVEC); actives raise or lower the signal. A digest of the protocol:
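HUVEC monoculture, HLA-DR measured by ELISA 24 h after chemical dosing. Fitted bidirectionally against DMSO baseline; parallel SRB staining assessed cytotoxicity, with 3C proliferation read by SRB at 48 h.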

Assay [20] can be described thus: BSK_BE3C_SRB: Viability Assessment in the BioMAP Diversity Plus: BE3C Assay (AID 2283028). As to conditions: primary human bronchial epithelial cells. A digest of the protocol: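 Human bronchial epithelial primary cells in confluent culture, 24 h after chemical dosing; total protein by 0.1% SRB staining after 10% TCA fixation, read at 560 nm. Bidirectional fitting versus DMSO baseline.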

E-selectin (Homo sapiens), sequence (P16581 whole entry, looked up): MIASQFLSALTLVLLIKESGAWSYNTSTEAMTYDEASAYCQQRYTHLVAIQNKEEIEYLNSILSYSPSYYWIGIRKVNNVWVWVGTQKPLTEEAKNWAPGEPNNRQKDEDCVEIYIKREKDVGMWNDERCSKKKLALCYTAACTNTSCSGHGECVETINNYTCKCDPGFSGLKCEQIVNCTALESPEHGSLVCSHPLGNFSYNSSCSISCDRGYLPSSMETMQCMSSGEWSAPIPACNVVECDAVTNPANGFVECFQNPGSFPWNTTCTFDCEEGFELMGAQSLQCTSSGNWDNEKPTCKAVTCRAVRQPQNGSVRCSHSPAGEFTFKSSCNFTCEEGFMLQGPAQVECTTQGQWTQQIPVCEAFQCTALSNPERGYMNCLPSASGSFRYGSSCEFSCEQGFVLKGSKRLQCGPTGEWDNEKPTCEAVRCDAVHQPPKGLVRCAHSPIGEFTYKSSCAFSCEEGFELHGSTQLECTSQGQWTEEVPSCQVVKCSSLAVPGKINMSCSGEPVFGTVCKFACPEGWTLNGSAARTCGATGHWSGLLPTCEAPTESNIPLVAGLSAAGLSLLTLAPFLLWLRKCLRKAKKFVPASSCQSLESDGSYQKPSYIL
human Thyroid Receptor alpha (THRa1), THRA (gene 7067), sequence (P10827 whole entry, looked up, the tested form may be a part): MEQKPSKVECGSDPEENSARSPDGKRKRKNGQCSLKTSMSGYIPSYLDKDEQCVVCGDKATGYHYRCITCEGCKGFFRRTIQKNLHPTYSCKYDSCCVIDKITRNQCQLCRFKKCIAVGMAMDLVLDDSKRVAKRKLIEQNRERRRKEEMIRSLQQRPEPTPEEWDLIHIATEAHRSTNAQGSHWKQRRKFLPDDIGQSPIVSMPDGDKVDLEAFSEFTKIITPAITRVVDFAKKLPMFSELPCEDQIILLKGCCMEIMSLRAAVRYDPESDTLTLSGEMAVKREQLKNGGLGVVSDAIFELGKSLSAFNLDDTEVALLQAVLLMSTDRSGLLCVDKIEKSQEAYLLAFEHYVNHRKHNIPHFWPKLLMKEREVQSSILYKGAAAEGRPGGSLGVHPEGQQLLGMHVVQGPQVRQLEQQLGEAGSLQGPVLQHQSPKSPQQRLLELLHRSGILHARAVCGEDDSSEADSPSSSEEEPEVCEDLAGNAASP
human Vitamin D Receptor (VDR), VDR (gene 7421), sequence (P11473 whole entry, looked up, the tested form may be a part): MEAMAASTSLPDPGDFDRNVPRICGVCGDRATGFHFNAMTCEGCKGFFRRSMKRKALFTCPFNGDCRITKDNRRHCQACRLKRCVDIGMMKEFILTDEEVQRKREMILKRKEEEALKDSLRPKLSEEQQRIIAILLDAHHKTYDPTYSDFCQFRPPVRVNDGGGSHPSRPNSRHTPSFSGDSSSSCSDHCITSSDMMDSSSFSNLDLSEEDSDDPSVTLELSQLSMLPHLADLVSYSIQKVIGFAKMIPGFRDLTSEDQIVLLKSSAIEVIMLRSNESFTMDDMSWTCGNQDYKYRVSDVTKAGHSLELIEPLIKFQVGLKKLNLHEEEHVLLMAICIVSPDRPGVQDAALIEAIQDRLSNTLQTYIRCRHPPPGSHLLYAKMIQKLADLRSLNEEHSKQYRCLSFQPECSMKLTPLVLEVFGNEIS

Turning to `CCNc1cccc(C)c1`, the outcome in assay [1], in [2], in assay [3], in [4], in assay [5] and in [6] was inactive. In addition, the outcome in [7], in [8], in [9], in assay [10], in assay [11] and in [12] was inactive. Also, the outcome in assay [13], in [14], in assay [15], in assay [16], in assay [17] and in [18] was inactive.

As for `CN1CCCC1=O`, the call in assay [1], in assay [4], in [5], in assay [6], in [7] and in assay [19] was inactive. In addition, the outcome in [8], in assay [9], in assay [10], in assay [11], in [12] and in assay [13] was inactive. Besides, the result in [14], in assay [15], in assay [16], in [17] and in [18] was inactive. Further, the AC50 in assay [2] is 31.5 µM (active).

For `Cc1cccc([N+](=O)[O-])c1C`, the molecule was called inactive in assay [1], in assay [3], in assay [4], in [5], in assay [6] and in [7]. Besides, the outcome in [8], in assay [9], in assay [10], in assay [11], in assay [12] and in assay [13] was inactive. Besides, the result in assay [14], in assay [15], in assay [16], in assay [17] and in assay [18] was inactive. In assay [2], the AC50 was 53.4 µM (active).

In the case of `CCCCOC(=O)CCCCCCCCC(=O)OCCCC`, the call in [1], in assay [2], in assay [4], in assay [5], in [6] and in [7] was inactive. The result in assay [19], in assay [8], in [9], in [11], in assay [12] and in assay [13] was inactive. Further, the result in [14], in assay [15], in assay [20], in assay [16], in [17] and in assay [18] was inactive.

For the molecule `Cc1cccc(C)c1O`, the molecule was called inactive in assay [1], in assay [2], in assay [3], in assay [4], in assay [5] and in assay [6]. In addition, the result in assay [7], in assay [8], in assay [9], in [10], in assay [11] and in [12] was inactive. The result in assay [13], in assay [14], in [15], in assay [20], in assay [16] and in assay [17] was inactive. Moreover, the outcome in assay [18] was inactive.

For the molecule `O=c1c(O)c(-c2ccc(O)c(O)c2)oc2cc(O)cc(O)c12`, the call in [1], in assay [2], in [3], in assay [9], in [12] and in [20] was inactive. Also, the result in assay [16] was inactive. Also, the AC50 in assay [4] is 34.7 µM (active); in assay [5] it was 15.8 µM (active); in assay [6] it was 15 µM (active); in [7] it was 20 µM (active); in assay [8] it was 14.5 µM (active); in assay [11], 15.3 µM (active). Besides, the AC50 in assay [13] was 37.5 µM (active); in [14], 16.6 µM (active); in [15] it was 30.1 µM (active); in assay [17], 33.6 µM (active).

Take `Nc1ccccc1N`: the molecule was called inactive in [1], in [2], in assay [3], in assay [5], in assay [6] and in assay [7]. In addition, the result in [8], in assay [9], in [10], in assay [11], in assay [12] and in assay [13] was inactive. In addition, the outcome in [14], in [15], in assay [16], in assay [17] and in assay [18] was inactive. Moreover, the AC50 in assay [4] was 17.2 µM (active).

What is called AC50 is the midpoint of the concentration-response curve, whichever way the signal moves.
